Results filed as inconclusive are left out. Unmarked numbers belong to inactive results. Activity calls are given as the source filed them. The call rests on the fitted dose curve; in most records, active means well fitted inhibition curve with a large enough effect in the repeat runs; inconclusive means weak or mixed curves; inactive means no such curve, though single readings can be large or run the other way.
Target: Cytochrome P450 2C19 (Homo sapiens) (UniProt P33261)
Experiment: Cytochrome P450 Family 2 Subfamily C Member 19 (CYP2C19) small molecule antagonists: luciferase reporter qHTS assay (AID 1671197); further: nearly all actives have a fitted effect of over 65% in size
Settings: P450-Glo CYP2C19 enzyme, luciferin luminescence, 1 h; series mostly up to 115 µM; activity change, negative = inhibition: at the top concentration
Excerpt: National Center for Advancing Translational Sciences [NCATS]
U.S. Environmental Protection Agency [EPA]
National Institutes of Environmental Health Sciences [NIEHS]
National Toxicology Program [NTP]
U.S. Food and Drug Administration [FDA]
Cytochrome P450 (CYP) enzymes are membrane-bound hemeproteins that play a key role in metabolism of drugs and xenobiotics. Evaluation of the effect of chemicals on CYP isozymes is useful to minimize the adverse drug reactions and toxicities in drug development process. Tox21 chemicals were tested for their effect on CYP enzyme activities by using P450-Glo (TM) screening systems (Promega Corporation, Madison, WI). These systems provide a luminescent method containing proluciferin substrates and are converted to luciferin products by CYP isozymes. The luciferin products formed are detected with a luciferin detection reagent, and the amount of light produced is proportional to CYP activity. P450-Glo (TM) CYP2C19 screening system (Catalog. No. V9880) was used to detect the compounds that interfere in CYP2C19 activity. The positive control compound used for CYP2C19 assay is ketoconazole (Sigma-Aldrich, St. Louis, MO).
Tox21 Assay Protocol Summary:
Two ul of enzyme-substrate mix was dispensed into medium binding white/solid 1536-well plates (Greiner Bio-One North America Inc., Monroe, NC) using a BioRaptr Flying Reagent Dispenser (FRD, Beckman Coulter, Brea, CA). Compounds dissolved in DMSO and positive control (ketoconazole) were transferred to the assay plates at 23 nl using a Pintool station (Wako, San Diego, CA). The assay plates were incubated at room temperature for 10 min. Then 2 ul of NADPH regeneration solution was added to each well of the assay plates using an FRD and incubated at 37C for 1 h. The reaction was stopped by adding 4 ul of detection reagent using an FRD and after 20 min incubation at room temperature the luminescence signal was measured using a ViewLux plate reader (Perkin Elmer, Shelton, CT). Data were expressed as relative luminescence units.
On the % scale 0 is the no-effect control and ±100 the full control effect; potency means the concentration at half of the fitted maximal effect.

Cytochrome P450 2C19 (Homo sapiens), sequence (P33261 whole entry, looked up): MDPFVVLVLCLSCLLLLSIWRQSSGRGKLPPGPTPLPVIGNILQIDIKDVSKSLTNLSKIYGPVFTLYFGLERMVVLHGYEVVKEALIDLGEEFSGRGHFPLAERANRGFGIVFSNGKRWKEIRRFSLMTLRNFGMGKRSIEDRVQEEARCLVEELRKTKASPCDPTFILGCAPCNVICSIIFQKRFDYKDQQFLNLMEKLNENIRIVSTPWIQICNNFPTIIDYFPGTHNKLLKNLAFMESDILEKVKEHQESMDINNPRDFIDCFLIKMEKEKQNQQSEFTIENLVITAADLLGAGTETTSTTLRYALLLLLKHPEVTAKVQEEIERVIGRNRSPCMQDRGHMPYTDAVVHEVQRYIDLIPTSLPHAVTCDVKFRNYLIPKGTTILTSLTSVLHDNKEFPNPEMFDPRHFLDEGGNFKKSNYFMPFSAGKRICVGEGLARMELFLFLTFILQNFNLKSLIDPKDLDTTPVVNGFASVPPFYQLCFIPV

SMILES	activity change, negative = inhibition	Potency
Oc1cc(O)c2c(c1)O[C@H](c1ccc(O)c(O)c1)[C@H](O)C2	11.4% [at 52.9 µM]	–
CCCCc1ccc2cccc(S(=O)(=O)O)c2c1	0.814%	–
COC(=O)C1=C(C)NC(C)=C(C(=O)OCC(C)=O)C1c1ccccc1[N+](=O)[O-] (stereo not given)	–	5.49 µM (active)
CCN(CC)C(=O)c1ccc(O)c(OC)c1	26.3% [at 52.9 µM]	–
COc1ccc2cc(C=O)ccc2c1	–	15.5 µM (active)
CCOC(=O)[C@H](CCc1ccccc1)N[C@@H](C)C(=O)N1CCC[C@H]1C(=O)O	20.4% [at 52.9 µM]	–
O=[N+]([O-])c1ccc(CCO)cc1	-12.1%	–
COC(=O)CCCC(=O)O	-0.474%	–
NCCNC(=O)c1ccc(Cl)cn1	6.1% [at 52.9 µM]	–
CN(C)N=Nc1ccccc1	5.36%	–
C(=C(c1ccccc1)c1ccccc1)c1ccccc1	–	5.03 µM (active)
CC(C)(O)c1ccccc1	–	68.1 µM (active)
C=C(C)C1CC=C(C)C(O)C1 (stereo not given)	19.6%	–
O=S(=O)(c1cccc2cnccc12)N1CCCNCC1	-10.1% [at 52.9 µM]	–
Cc1c(F)cc2c(=O)c(C(=O)O)cn3c2c1CCC3C (stereo not given)	17.2% [at 52.9 µM]	–
CC(C=O)Cc1ccc(C(C)C)cc1 (stereo not given)	–	50.2 µM (active)
NC(=O)c1c(Cl)cccc1Cl	–	20 µM (active)
O=C1CC2(CCCC2)CC(=O)N1	-12.1% [at 52.9 µM]	–
Nc1nc2c(ncn2CCC(CO)CO)c(=O)[nH]1	-18.4% [at 52.9 µM]	–
O=C(O)/C=C/c1ccc(/C=C/C(=O)O)cc1	–	8.74 µM (active)

SMILES	activity change, negative = inhibition	Potency
N#CC1(O)CCCCC1	–	40.2 µM (active)
CN1[C@@H]2CC[C@H]1CC(NC(=O)n1c(=O)[nH]c3ccccc31)C2 (stereo not given in full)	13.4% [at 52.9 µM]	–
COCc1ccc(COC)cc1	9.66%	–
CC(C)N1C(=O)c2ccccc2C1=O	-10.1%	–
C#CC(C)(O)CC(C)C (stereo not given)	1.49%	–
COc1cc(C)cc(O)c1	-30.4%	–
Cc1ncc(CSSCc2cnc(C)c(O)c2CO)c(CO)c1O	–	15.5 µM (active)
Cc1cc(C)cc(OCC2CNC(=O)O2)c1 (stereo not given)	24.6% [at 52.9 µM]	–
C=C[Si](OC)(OC)OC	12.7%	–
Nc1ccc2cc(S(=O)(=O)O)ccc2c1	–	39.9 µM (active)
O=C(O)C1CCC1	47.5% [at 52.9 µM]	–
NCC[C@H](O)C(=O)N[C@@H]1C[C@H](N)[C@@H](O[C@H]2O[C@H](CN)[C@@H](O)[C@H](O)[C@H]2O)[C@H](O)[C@H]1O[C@H]1O[C@H](CO)[C@@H](O)[C@H](N)[C@H]1O	3.5% [at 0.435 µM]	–
CCCC(C)CO (stereo not given)	-27.7%	–
C/C=C1\C(=O)C[C@H]2[C@@H]3CCC4=CC(=O)CC[C@]4(C)[C@H]3CC[C@]12C	–	6.2 µM (active)
CCCCCCCCCCCCCCCCCCOCC(O)CO (stereo not given)	13% [at 52.9 µM]	–
CCCCCCOC(=O)CC(CC(=O)OCCCCCC)(OC(=O)CCC)C(=O)OCCCCCC	–	39.9 µM (active)
CC1(C)SC(C)(C)SC(C)(C)S1	35.5%	–
N#CCN(CC#N)CCN(CC#N)CC#N	3.15%	–
COc1cc(O)cc(O)c1	–	30.9 µM (active)
CCCc1ccccc1O	2.38%	–

From PubChem BioAssay (Tox21)
